DT40 TDP1 CPT – qHTS for Inhibitors of human tyrosyl-DNA phosphodiesterase 1 (TDP1): qHTS in cells in presence of CPT | chicken DT40 Tdp1-/-;hTDP1 cells + 20 nM CPT, ATP luminescence, 48 h | AID 686979, 2013 | Potency, µM (doses to about 46.2 µM), inactives show at the top dose activity change, negative = growth inhibition, most hits filed as inhibitors | 420,000 tested, 12% active; further: potency means the concentration at half of the fitted maximal effect; nearly all actives have a fitted effect of over 55% in size
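Cell growth measured by CellTiter-Glo luminescence after a minimum 48 h, 37 C compound exposure with 20 nM CPT in Tdp1-knockout DT40 cells stably expressing hTDP1, seeded 400/well; qHTS titration format.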
IL1B secr inh – qHTS for Inhibitors of Inflammasome Signaling: IL-1-beta AlphaLISA Primary Screen | AID 743279, 2014 | activity change, % at 57.5 µM | 360,000 tested, 4.7% active | THP-1 LPS/ATP IL-1B secretion, AlphaLISA, 16 h; active compounds read low; in the data active means activity change below about -50%; inconclusive means mostly about -30% to -49%
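Secreted IL-1B measured by AlphaLISA bead assay after 16 h compound exposure of THP-1 cells; compounds (final up to 57.5 uM) added 1 h before LPS (250 ng/mL) and ATP (1.25 mM) stimulation; lower signal means less secretion.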
HT1080-NT tox – qHTS for induction of synthetic lethality in tumor cells producing 2HG: qHTS for the HT-1080-NT fibrosarcoma cell line | HT-1080-NT fibrosarcoma viability, CellTiter-Glo ATP luminescence, 48 h | Potency, µM (top dose mostly 46.1 µM), for the others: at the highest dose activity, negative = less viability, usual class: cytotoxic | 360,000 tested, 1.6% active | AID 686970, 2013;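 further: NT is the 2HG producing partner of a matched IDH1 knockdown line; potency means the concentration at half of the fitted maximal effect; 0% = DMSO-treated cells and -100% = media-only wells without cells; nearly all actives have a fitted effect of over 55% in size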
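Fibrosarcoma NT cells, 750 per well in 5% FBS RPMI, were exposed to compound for 48 hours. Viability: CellTiter-Glo luminescence.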
TDP1 cell noCPT – qHTS for Inhibitors of human tyrosyl-DNA phosphodiesterase 1 (TDP1): qHTS in cells in absence of CPT; DT40 Tdp1-/- hTDP1 cells, no CPT, ATP luminescence, 48 h; Potency, µM (top dose mostly 46.2 µM), for the others: top-dose activity change, negative = growth inhibition, actives largely listed as inhibitors; 420,000 tested, 15% active; further: potency means the concentration at half of the fitted maximal effect; nearly all actives have a fitted effect of over 55% in size
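Cells were dispensed at 400 per well, compounds added by pin tool, plates incubated ≥48 hr at 37 °C, then CellTiter-Glo added for 30 min at room temperature before luminescence reading. Line: DT40 Tdp1-/- complemented with hTDP1; camptothecin omitted.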
HT1080 IDH1KD tx – qHTS for induction of synthetic lethality in tumor cells producing 2HG: qHTS for the HT-1080-IDH1KD cell line; 360,000 tested, 2% active; HT-1080 IDH1 knockdown viability, ATP luminescence, 48 h; Potency, µM (highest dose often 46.1 µM), inactives show at the highest dose activity, negative = toxicity, usual class: cytotoxic; AID 686971, 2013;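 further: potency means the concentration at half of the fitted maximal effect; 0% = DMSO wells and -100% = cell-free medium wells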
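HT-1080-IDH1KD cells (IDH1 knocked down), 750/well in RPMI with 5% FBS, treated with compound 48 h at 37 degrees C. Viability by CellTiter-Glo luminescence, normalised to DMSO and no-cell wells; concentration-response curves classed.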
An asterisk follows results filed as active; ? = inconclusive; nt = no result given; [ ] = another dose, or the depositor's remark. A selection: hits, their analogues and other compounds. The true share with any hit is near 19%. Unless noted, the call rests on the fitted dose curve; in most records, active means well fitted curve in the direction sought with a large enough effect; inconclusive means small, poorly fitted or top-dose-only effect, or another doubt; inactive means no such curve, though single readings can be large; an effect the other way counts as inactive or inconclusive. Unless noted, on the % scale 0 is the no-effect control and ±100 the full control effect.

SMILES	DT40 TDP1 CPT	IL1B secr inh	HT1080-NT tox	TDP1 cell noCPT	HT1080 IDH1KD tx
CC(C)(C)[C@@H]1CCC(=O)N(CC[C@H](Sc2ccc(Br)cc2)c2ccccc2)CC1	18µM*	0	?	11µM*	?
COc1cc(OC)c(N(C)C(=O)C2CCCN(c3ncnc4c3nc3n4CCCCC3)C2)cc1Cl (configuration not stated)	?	nt	nt	21µM*	nt
Cn1c(CO)cnc1SCc1ccc(Cl)cc1	-1%	-7	21%	5%	14%
CCOc1ccc(-c2cccc(NS(=O)(=O)c3ccc([N+](=O)[O-])cc3)c2)nn1	?	9	-11%	-6%	-12%
COc1ccccc1C1=CC(=O)CC(C)(C)C1=O	0%	11	28%	-2%	2%
CN(C)S(=O)(=O)c1ccc2c(c1)C(=NO)c1cc(S(=O)(=O)N(C)C)ccc1-2	?	9	-20%	8.2µM*	-22%
Cc1ccc(C(=O)Nc2cccc(Oc3ccccc3)c2)o1	18µM*	-26	2%	?	-12%
CC(C)CC(=O)NC(=S)NNC(=O)c1ccc(NC(=O)C2CCCCC2)cc1	21µM*	12	?	12µM*	?
Cc1nn(-c2cc(C(F)(F)F)ccc2Cl)c2nc(C(F)(F)F)[nH]c(=O)c12	-27%	14	0%	-3%	6%
S=c1nc(-c2ccccc2)[nH]n1-c1ccccc1	-20%	7	10%	23µM*	-3%
CCn1cc(S(=O)(=O)N2CCN(Cc3cccc(Cl)c3)CC2)cn1	3%	48	1%	-26%	0%
CC12CCC(=O)C=C1CCCC2=O (configuration not stated)	17%	-26	-3%	-26%	-1%
NC1=NC(=O)/C(=C/c2cccc(-c3ccc(S(N)(=O)=O)cc3)c2)S1	-4%	20	6%	-3%	0%
CC(C)(C)C(=O)NC(=S)NNC(=O)c1ccc(-c2ccccc2)cc1	3.3µM*	142	8.2µM*	2.1µM*	7.3µM*
CC1CCCC(C)N1NC(=S)Nc1ccc(OC(F)F)cc1 (configuration not stated)	21µM*	6	1%	?	0%
O=C1NC[C@H](Cc2ccccc2)N(C[C@@H]2CCCN2C[C@H](Cc2ccc(O)cc2)N2C[C@H](Cc3ccccc3)N(CCc3ccccc3)C(=O)C2=O)C1=O	?	-80*	?	-30%	?
O=C(CC(CC(=O)c1ccccc1)c1ccccn1)c1ccccc1	?	3	1%	15µM*	-13%
CCn1c(SCC(=O)Nc2ccccc2C)nc2nc3c(cc2c1=O)COC(C)(C)C3	?	?	6%	10µM*	2%
CCC1(c2ccccc2)C(=O)N(C(=O)OC(C)(C)C)N1C(=O)OC(C)(C)C (configuration not stated)	4%	?	3%	4%	-11%
O=C(c1ccc(OC2CCN(CCCc3ccccc3)CC2)cc1)N1CCCC1	-29%	-25	-12%	-7%	-8%
CCN1CCC(O)(C(C(=O)OC)c2ccccc2)CC1 (configuration not stated)	-5%	-5	0%	-13%	7%
CC1CCN(S(=O)(=O)c2ccc3ccccc3c2)CC1	-2%	-5	-1%	-14%	-4%

From PubChem BioAssay
